# Source: PubChem
# TDP1 cell CPT – DT40-hTDP1 cell growth loss with CPT. 420,000 compounds, 12% hits. AID 686979. Potency, µM (doses to about 46.2 µM), most hits filed as inhibitors. chicken DT40 Tdp1-/-;hTDP1 cells + 20 nM CPT, ATP luminescence, 48 h; also: nearly all actives have a fitted effect of over 55% in size
#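 Chicken DT40 Tdp1-/- cells stably complemented with human TDP1 were seeded at 400 cells/well in medium containing 20 nM camptothecin, exposed to pin-transferred compounds, and grown at 37 °C for at least 48 hr. Viability was read as ATP luminescence.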
# HT1080 IDH1KD tx – HT-1080 IDH1 knockdown cell toxicity (counter line). HT-1080 IDH1 knockdown viability, ATP luminescence, 48 h. Potency, µM (highest dose often 46.1 µM), actives largely listed as cytotoxic. 360,000 compounds, 2% hits
#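 IDH1KD HT-1080 cells, 750/well, RPMI + 5% FBS; compound pinned after 2 h settling; 48 h, 37 °C; CellTiter-Glo luminescence; % activity normalised to DMSO and no-cell wells; curves fitted, classed by r2 and efficacy.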
# TDP1 cell noCPT – qHTS for Inhibitors of human tyrosyl-DNA phosphodiesterase 1 (TDP1): qHTS in cells in absence of CPT; AID 686978, 2013; DT40 Tdp1-/- hTDP1 cells, no CPT, ATP luminescence, 48 h; 420,000 compounds, 15% hits; Potency, µM (titrated, usually from 46.2 µM), usual class: inhibitors; also: nearly all actives have a fitted effect of over 55% in size
#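 Growth of hTDP1-complemented DT40 Tdp1-knockout cells is measured by ATP luminescence after at least 48 hr compound exposure at 37 °C, with DMSO substituting for the 20 nM CPT used in the parallel screen.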
# HT1080-NT tox – kills 2HG-producing HT-1080-NT fibrosarcoma cells. HT-1080-NT fibrosarcoma viability, CellTiter-Glo ATP luminescence, 48 h. Potency, µM (series often up to 46.1 µM), actives largely listed as cytotoxic. 360,000 compounds, 1.6% hits. AID 686970;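 also: NT is the 2HG producing partner of a matched IDH1 knockdown line; nearly all actives have a fitted effect of over 55% in size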
#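 HT-1080-NT fibrosarcoma cells (2HG-overproducing), 750 cells/well in RPMI with 5% FBS, dosed after 2 h and incubated 48 h at 37C. CellTiter-Glo luminescence normalized to DMSO and no-cell wells; concentration-response curves fitted and classed.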
# KB-3-1 tox – KB-3-1 parental cell cytotoxicity; Potency, µM (top dose mostly 46.1 µM), hits mostly cytotoxic; AID 1347075; 400,000 compounds, 1.4% hits; KB-3-1 viability, CellTiter-Glo ATP luminescence, 72 h; also: nearly all actives have a fitted effect of over 60% in size
#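 Cells are dispensed, compounds pinned in, plates held at 37 °C for 72 h, then CellTiter-Glo is added and luminescence read after 10 minutes. Cell line: parental KB-3-1 in phenol-red-free DMEM, 10% FBS.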
# KB-V1 cytotox – kills drug-selected multidrug resistant KB-V1 cells; Potency, µM (series often up to 46.1 µM), hits mostly cytotoxic; 400,000 compounds, 3.4% hits; KB-V1 MDR cells viability, CellTiter-Glo, 72 h; AID 1347076; also: nearly all actives have a fitted effect of over 60% in size
#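 Readout: CellTiter-Glo luminescence, 10 min after addition. Cells: KB-V1 MDR subline, 72 h at 37 degrees C with compound. Analysis: corrected, normalized data fitted to concentration-effect curves.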
# Numbers stand for hits; . = inactive; ? = inconclusive; / = no result shown. Most compounds without a hit are left out; they make up all but 19% or so of the library. Calls follow the shape of the dose curve; as a rule, active = well fitted curve in the direction sought with a large enough effect; inconclusive = small, poorly fitted or top-dose-only effect, or another doubt; inactive = no such curve, though single readings can be large; an effect the other way counts as inactive or inconclusive.
SMILES,TDP1 cell CPT,HT1080 IDH1KD tx,TDP1 cell noCPT,HT1080-NT tox,KB-3-1 tox,KB-V1 cytotox
COC(=O)C1=C(C)NC(C)=C(C(=O)OC)C1c1ccc(-c2cccc(Cl)c2Cl)o1,?,.,?,.,.,16µM
CC(C)(C)c1ccc(C(=O)N/C(=C\c2cccs2)C(=O)N2CCOCC2)cc1,.,.,21µM,.,.,?
COc1cc(NC(=S)N2CCCCC2C)cc(OC)c1OC (stereo unspecified),.,.,.,.,.,.
COc1cc(NC(=O)c2ccc(F)cc2)c(OC)cc1NC(=O)CN1CCCCC1,?,.,16µM,.,.,.
O=C([C@H]1O[C@@H](n2ccc(=O)[nH]c2=O)[C@H](O)[C@@H]1O)N(CCC1=CCCCC1)CC1CC1,?,.,.,?,.,.
O=S1(=O)CC(N2CCCC2)CN1Cc1cn(Cc2cccc(Cl)c2)nn1 (stereo unspecified),.,.,.,.,.,.
Cc1nnc(SCC(=O)Nc2nsc(-c3ccc(C(C)(C)C)cc3)n2)s1,.,.,.,.,.,.
O=C(CN1CCC(C(=O)c2ccc3c(c2)OCCO3)CC1)Nc1ccccc1C(F)(F)F,?,.,?,.,.,.
O=C1NC[C@@H](CCCCN2CCN(CCc3ccccc3)C(=O)C2=O)N(Cc2ccccc2)C1=O,.,.,.,?,.,.
COc1ccccc1C1c2ccc3ccccc3c2Oc2ncn(CCCO)c(=N)c21 (stereo unspecified),23µM,23µM,23µM,21µM,.,.
Cc1cc(C(=O)COc2ccccc2C(N)=O)c(C)n1C,.,.,?,.,.,?
Cc1cccc(NC(=O)c2nc[nH]c2C(=O)N[C@@H](C)c2ccccc2)c1,23µM,15µM,29µM,?,.,.
CCOC(=O)c1ccc(Oc2nc(N(C)C)nc(N(C)C)n2)cc1,.,.,?,.,.,.
CC1(C(=O)NS(=O)(=O)c2cccc(F)c2)CCN1C(=O)C1(c2ccc(Cl)cc2)CCC1 (stereo unspecified),.,.,.,.,.,.
C=CCn1c(COc2ccccc2)nnc1SCC(=O)N/N=C/c1cc(Cl)ccc1O,?,.,?,?,.,?
N=c1c2c(ncn1CCCO)Oc1cc(O)ccc1C2c1ccccc1 (stereo unspecified),.,.,.,.,.,.
CCC(O)c1c(-c2ccccc2)nn(C)c1Cl (stereo unspecified),?,.,14.6µM,.,.,.
Cc1c(C(=O)NCc2ccc(Cl)cc2)sc2nc3n(c(=O)c12)CCCC3,?,/,16.4µM,/,/,/
O=C(NC(NC(=S)Nc1c(Cl)cc(Cl)cc1Cl)C(Cl)(Cl)Cl)OCc1ccccc1 (stereo unspecified),?,?,16µM,?,?,12µM
COc1ccc(CNC(=O)CN(C)Cc2ccc(C(C)(C)C)cc2)cc1,?,?,?,.,.,?
Cc1nc2cc(NS(=O)(=O)c3cccc4cccnc34)ccc2s1,16µM,.,9.2µM,.,?,?
COc1ccc(CCN2CC(C(=O)Nc3ccc(S(C)(=O)=O)cc3)CC2=O)cc1OC (stereo unspecified),.,.,.,.,.,.
O=S(=O)(c1ccc(F)cc1)N1CCC(c2nc3ccccc3[nH]2)CC1,.,.,?,.,.,?
COc1cccc(C2=NOC(C(=O)NCc3cccs3)C2)c1 (stereo unspecified),21µM,21µM,15µM,?,?,?
COc1ccc(/C=C2\SC(=S)N(CCCC(=O)NNC(=O)c3ccccc3O)C2=O)cc1,?,.,8.2µM,?,.,?
SMILES,TDP1 cell CPT,HT1080 IDH1KD tx,TDP1 cell noCPT,HT1080-NT tox,KB-3-1 tox,KB-V1 cytotox
CCc1ccc(-c2nc(CN3CCC(C(=O)NCCc4ccc(OC)c(OC)c4)CC3)c(C)o2)cc1,16.4µM,.,?,.,?,?
O=C(Nc1ccc(Br)cc1)Nc1ccccc1Cl,15µM,.,10µM,.,.,.
COc1ccc(CCNC(=O)c2cnc3sc(N4CCC(C)CC4)nn3c2=O)cc1OC,2.6µM,/,3.7µM,/,.,.
Cc1cccc(CSc2nc(N)c(C#N)c(-c3cccs3)c2C#N)c1,?,.,?,.,?,11µM
COc1ccc(NC(C)=O)cc1S(=O)(=O)N(C)Cc1c(C)nn(-c2ccccc2)c1C,.,.,.,.,.,.
Cc1ccc(S(=O)(=O)N2CCOCC2)cc1NC(=O)CSc1nnc2cc(C)c3ccccc3n12,?,.,23.1µM,.,.,?
CCOc1ccccc1NC(=O)c1cccc(NC(=O)C2CCCC2)c1,?,.,?,.,?,?
COc1ccc(C2c3ccc4ccccc4c3Oc3ncn(Cc4ccco4)c(=N)c32)cc1OC (stereo unspecified),23µM,21µM,16µM,21µM,?,?
CCNC(=O)C1(C)CCCN1C(=O)c1ccc(C#N)cc1 (stereo unspecified),.,?,.,.,.,.
CCc1cc(=O)oc2c3c(cc(OCC(=O)N[C@H](C(=O)O)[C@H](C)CC)c12)OC(C)(C)CC3,.,.,.,.,.,.
O=C(NCCc1ccc(OC(F)F)cc1)C1CC(=O)N(c2ccc3c(c2)OCCO3)C1 (stereo unspecified),.,.,.,.,.,.
Cc1ccc(CNC(=O)CS(=O)CC(=O)O)cc1 (stereo unspecified),.,.,.,.,.,.
CC1CN(C2CCN(C(=O)c3ccccc3)CC2)CC(C)O1 (stereo unspecified),.,.,.,.,.,.
O=S(=O)(Cc1ccccc1)N1CCN(Cc2ccc(Br)cc2)CC1,.,.,.,.,.,.
Cc1ccnc(NC(=O)c2ccc(C(=O)c3ccccc3)cc2)c1,18µM,?,21µM,.,?,21µM
CCCCOc1cccc(C(=O)N(Cc2cccs2)c2ccc(OC)cc2)c1,?,/,6.51µM,/,/,/
Cc1[nH]c2ccccc2c1C(c1ccccn1)N1CCC(C)CC1 (stereo unspecified),21µM,.,21µM,.,18µM,?
CCN(CC)S(=O)(=O)c1cccc(NC(=O)c2cc(=O)[nH]c3ccccc23)c1,?,.,?,.,.,.
Cc1ccc(Cc2c(-c3ccc(Cl)cc3)nc3ccc(Cl)cn23)cc1,?,.,21µM,.,.,.
C=CC[C@H]1C(C(=O)OCC)=CC[C@@H](c2ccccc2)N1S(=O)(=O)c1ccc(C)cc1,?,.,?,.,.,.
Cc1cc(C=O)c(C)c2c1[nH]c1ccccc12,?,.,21µM,.,.,?
COCCNC(=O)CCc1nnc2ccc(N3CCC(C)CC3)nn12,.,.,.,.,.,.
O=C(CCCN1C(=O)/C(=C/c2cccs2)SC1=S)NNC(=O)c1ccncc1,?,.,?,.,.,.
O=C(NC1CCC(n2cc(C(=O)NC3CC3)nn2)CC1)C(=O)c1ccccc1 (stereo unspecified),.,/,.,/,/,/
O=S1(=O)N[C@H](Cc2ccccc2)COc2cc(N3CCC[C@@H]3CO)ccc21,?,23µM,?,?,21µM,.
O=C(N/N=C/C=C/c1ccccc1[N+](=O)[O-])c1cc(-c2cccnc2)nc2ccccc12,?,.,20.6µM,.,.,.
CCOC(=O)CSc1nnc2n(-c3ccccc3)c(=O)c3c4c(sc3n12)CC(C(C)(C)C)CC4 (stereo unspecified),?,/,?,/,.,.
